# Screening data (PubChem)
# A selection: hits, their analogues and other compounds. The true share with any hit is near 3.8%.
# MITF act: activators of MITF-driven TRPM1 promoter reporter, primary screen, cell-based, SK-MEL-5, luciferase, single point; SK-MEL-5 TRPM1-promoter luciferase, 24 h; % of positive control, neutral wells = 0; activation, % at 12.5 µM; actives 0.75% (n = 300,000);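 active = mean activation of at least 80% with every replicate also reaching 80%; inconclusive = mean reaches 80% but some replicate falls short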;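 note: 0% = neutral control wells and 100% = parthenolide positive control wells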
# HSF1 inhib: HSF1 inhibitors in luciferase reporter cells, primary screen, cell-based, NIH3T3, luminescence; NIH3T3-HGL HSE-luciferase, MG132-induced, luminescence 8 h; stronger effect = lower value; activity change, negative = inhibition, % at 7.5 µM (by protocol); actives 0.77% (n = 300,000);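 active = more than half of replicate wells show activity change below -50%, luminescence cut by over half; inconclusive = some wells, but at most half, below -50%; inactive = no replicate well below -50%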;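 note: luciferase reports HSF-1 transcriptional activity via heat shock element; 0% = median of DMSO wells and -100% = zero luminescence signal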
# Wnt bcat act: Wnt/beta-catenin pathway activators, primary screen, cell-based, plate reader, single point | Wnt/beta-catenin reporter cell assay, activator | activation, % at 9.35 µM | actives 1.2% (n = 300,000); in the data active = activation above about 30%, passing the limit was not always enough; inconclusive = no clear call, values can overlap the other calls;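 note: 0% = neutral control wells and 100% = positive control wells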
# esBAF inh: Bmi1 luciferase reporter increase in mESCs, primary screen, esBAF inhibitor project, mouse ES cells, Bmi1 luciferase knock-in, single point; 24 h; 100% = twice the neutral-well signal; reporter increase, % at 12.5 µM; actives 2% (n = 350,000); AID 602393, 2012; in the data active = activation above about 40%; inconclusive = no clear call, values can overlap the other calls;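 note: 0% = median of the plate's neutral control wells and 100% = double that signal; a rise in the Bmi1 reporter signal indicates esBAF inhibition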
# HSF1 activator: HSF-1 activators, primary screen, NIH3T3-HGL cells, MG132 stress, luminescence, single point. NIH3T3-HGL HSF-1 luciferase reporter, 8 h; 100% = twice DMSO control signal. activation, % at 9 µM. actives 1.7% (n = 300,000). AID 504408, 2011;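 active = mean replicate activation of at least 50% with a set share of replicates each reaching 50%; inconclusive = only one of those two conditions met; inactive = mean below 50% and too few replicates reaching it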;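 note: 0% = median of the neutral control wells and 100% = twice that signal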
# * hit, by the source's call; ? = inconclusive; . = not tested or not shown.
SMILES,MITF act,HSF1 inhib,Wnt bcat act,esBAF inh,HSF1 activator
Cn1cccc1-c1cc(C(=O)N/N=C/c2ccccc2Cl)[nH]n1,86*,1,10,55*,5
CC(=O)/C=C/c1ccc2ccccc2n1,-19,25,.,.,33
C[C@H]1CN([C@@H](C)CO)C(=O)c2cc(NC(=O)CCN3CCOCC3)ccc2O[C@H]1CN(C)CC1CCCCC1,.,.,.,3,.
CC1(C)CC(NC(=O)C2CCC(=O)N(Cc3ccccc3F)C2)CC(C)(C)C1 (stereo not given),29,10,13,47*,21
Cc1ccc(-c2cc(C(=O)Nc3cccnc3)c3ccccc3n2)o1,8,34,1,7,52*
COc1cc(/C=N/N(c2ccccc2)c2ccccc2)ccc1O,.,8,0,-6,11
Clc1ccc(Sc2cnc3ccccc3n2)cc1,?,25,11,45*,30
CCc1ccc(C(O)c2ncc(-c3cccc(F)c3)[nH]2)cc1 (stereo not given),.,.,-2,87*,.
COc1ccc(Nc2nnc(Cc3ccncc3)c3ccccc23)c(OC)c1,4,-2,1,52*,6
C[C@@H]1CCCCO[C@@H](CN(C)S(=O)(=O)c2cn(C)cn2)[C@@H](C)CN([C@H](C)CO)C(=O)c2cc(NC(=O)CCCN(C)C)ccc2O1,.,.,.,-4,.
CCOC(=O)N1CCN(S(=O)(=O)c2ccc3c(c2)OCC(=O)N3)CC1,-12,-52*,-1,0,-62
Cc1cc(O)c(NC(=O)c2cccc([N+](=O)[O-])c2)cc1C,7,3,30*,39,-5
O=c1c2ccccc2nnn1CCc1ccccc1,.,.,43*,20,.
O=C(C#Cc1ccccc1)c1ccc([N+](=O)[O-])cc1,-67,51,?,.,61*
COc1cccc(NC(=O)Nc2ccc3c(c2)C(=O)N(C)[C@@H]2CC[C@@H](CC(=O)NCCc4ccccc4)O[C@@H]2CO3)c1,.,.,.,9,.
CCCCC(=O)Nc1cc(C(=O)NCCc2ccccc2)ccc1Cl,126*,28,.,?,18
Nc1nc(COc2ccc3ccccc3c2)cs1,104*,17,.,59*,13
O=C(C[C@@H]1CC[C@@H]2[C@H](COC[C@@H](O)CN2C(=O)c2ccccc2)O1)NCc1cccc(F)c1,.,.,.,-4,.
Cc1ccc(-c2onc3ccc(C(=O)O)cc23)cc1,.,-46,4,50*,-52
O=C(CCc1ccc(S(=O)(=O)NCc2ccccc2)cc1)NCc1ccc2c(c1)OCO2,-1,0,.,-5,7
CCOC(=O)c1cnc2ccc(OCC)cc2c1N1CCN(C)CC1,17,7,-5,-3,-13
Cc1ccccc1OCC(=O)Nc1sc2c(c1C#N)CCC2,36,13,-1,47*,50
Cc1ccc(S(=O)(=O)Nc2ccc3c(c2)C(=O)N([C@@H](C)CO)C[C@H](C)[C@@H](CN(C)Cc2ccc4c(c2)OCO4)OCCCC[C@H](C)O3)cc1,.,.,.,-2,.
CO[C@@H]1CN(C)C(=O)c2cc(NC(=O)c3ccc(Oc4ccccc4)cc3)ccc2OC[C@@H](C)N(C(C)=O)C[C@H]1C,.,.,.,5,.
COc1ccc(NC(=O)c2ccc3nccnc3c2)cc1,71,5,11,31,12
SMILES,MITF act,HSF1 inhib,Wnt bcat act,esBAF inh,HSF1 activator
Cc1ccc(C)c(C(=O)CSc2nnnn2-c2cccnc2)c1,17,-38,.,11,-51
COc1ccc(C(=O)NCC2OCCc3ccccc32)c(O)c1 (stereo not given),43,17,.,67*,25
Cc1ccc(Oc2cc(-n3nc(C)cc3C)ncn2)cc1,62,10,.,48*,-2
COc1ccccc1C1CCN(C(=O)c2cnn(-c3ccccc3)c2C)CC1,-2,-2,41*,4,15
CCOC(=O)C1CCCN(C(=O)c2ccc(Cl)c(S(=O)(=O)N3CCCCC3)c2)C1 (stereo not given),-7,24,-2,-1,79*
COc1cccc(OCc2cc(C(=O)N(C)C3CCOCC3)no2)c1,12,-4,-1,.,1
CCOC(=O)C1(CCOc2ccccc2)CCN(Cc2cccc(-n3cccn3)c2)CC1,-13,-60*,-1,-5,-70
CCOc1ccc(CCNC(=O)c2nn(C)c3c2CS(=O)(=O)c2ccccc2-3)cc1,11,-53*,-1,1,-62
C[C@@H]1CCCCO[C@@H](CN(C)Cc2ccccc2)[C@H](C)CN([C@H](C)CO)C(=O)c2cc(NC(=O)Nc3ccccc3)ccc2O1,.,.,.,0,.
CCn1c(C)nnc1SCC(=O)Nc1nccs1,-4,-7,0,-9,-15
CCC(=O)Nc1ccc2c(c1)C(=O)N(C)C[C@@H](OC)[C@@H](C)CN(Cc1cncnc1)[C@H](C)CO2,.,.,.,-1,.
Nc1nc(Cl)cc(-c2ccccc2)n1,-11,5,1,.,-7
CO[C@@H]1CN(C)C(=O)c2ccc(NC(=O)C3CC3)cc2OC[C@@H](C)N(C(=O)Cc2ccccn2)C[C@@H]1C,.,.,.,-2,.
O=C1CCC2S/C(=C/Nc3ccc(C(F)(F)F)cc3)C(=O)N12 (stereo not given),-85,-65*,-27,-85,-72
COc1cccc(C(O)c2nc(-c3ccc(N(C)C)cc3)cs2)c1 (stereo not given),.,.,19,45*,.
Cc1ccnc(Nc2nc(-c3ccc(O)cc3)cs2)c1,60,20,17,50*,22
O=c1c2ccccc2oc2cc(NCCCN3CCOCC3)ccc12,106*,-27,44*,43*,-46
COc1ccc(OCC(=O)Nc2ccc3c(c2)nc(CCN2CCN(C)CC2)n3C)cc1,1,26,0,1,53*
Cc1ccc(CNC(=O)C2CCC(=O)N(Cc3ccc(Cl)cc3)C2)cc1F (stereo not given),-15,16,1,.,56*
COc1cc(/C=C/C(=O)N2C(=O)c3cccc(N)c3C2=O)cc(OC)c1OC,-12,96,135*,20,130*
CN(C)/N=C/c1cc([N+](=O)[O-])ccc1O,-7,-3,2,-2,-9
S=c1[nH]nc(-c2ccncc2)n1/N=C/C(Cl)=C\c1ccccc1,71,39,32*,.,78*
O=C(CNC(=O)c1cc2ccccc2o1)NCc1cccs1,9,.,.,15,.
CCOc1ccccc1OCCOCCOc1c(Cl)cccc1Cl,5,-53*,.,.,-65
COc1cccc(NC(=O)Nc2ccc3c(c2)C(=O)N(C)C[C@@H](OC)[C@H](C)CN(CCC(F)(F)F)[C@H](C)CO3)c1,.,.,.,10,.
O=C(COc1ccc(Br)cc1Cl)NC(=O)NC1CCCC1,93*,.,38*,51*,.
CSc1ccccc1OCc1cc(C(=O)N2CCCC(C)C2)no1 (stereo not given),159*,17,51*,62*,50
